High-throughput results from PubChem BioAssay.
Most compounds without a hit are left out; they make up all but 1.8% or so of the library.
Myeloid diff 2 – promotes myeloid progenitor differentiation; ER-HoxA9 myeloid progenitors, lysozyme-GFP differentiation, flow cytometry; calls only at 10 µM; 360,000 tested, 1% active;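 active = normalized GFP-positive differentiation at or above the plate's own cutoff, the solvent-only control mean plus 3 SD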;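 note: cells exposed to compound for four days before flow analysis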
GC-B act – GC-B (human) receptor activation. P20594. HEK293-GC-B cells, CNP EC30, cGMP TR-FRET; 0% at EC30 CNP, 100% saturating CNP. activation, % at 10 µM. 370,000 tested, 0.11% active;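 active = activation at 10 µM reaching about 35% in either raw or pattern-adjusted values, limit read from the data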
Granule exo inh – blocks lytic granule exocytosis | TALL-104 LAMP-1 surface exposure, flow cytometry; cells stimulated with thapsigargin and PMA | inhibition, % at 10 µM | 360,000 tested, 0.66% active | AID 651702;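 active = inhibition above about 55%, limit read from the data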
GC-A act – GC-A (human) enzyme activation | P16066 | HEK293 GC-A cells, cGMP TR-FRET, EC30 ANP; 0% at EC30 ANP, 100% saturating ANP | activation, % at 10 µM | 370,000 tested, 0.14% active; in the data active = activation above about 40%
Myeloid diff – promotes myeloid progenitor differentiation. shares compounds with Myeloid diff 2. ER-HoxA9 myeloid progenitors, GFP/Mac1 double-positive flow. calls only. 2,300 tested, 2% active;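 active = share of green or green-and-red cells above 9 and 9% in run 1 or 4 and 3% in run 2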
GFP autofluor – flagged as fluorescent in myeloid differentiation counter-screen | shares compounds with Myeloid diff 2 | ER-HoxA9 myeloid progenitors, no estrogen, GFP autofluorescence flow cytometry; vehicle wells 0%, positive control 100% | fluorescence response, % (concentration not given with the values) | 2,300 tested, 7.4% active | AID 651707;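 active = over 5% cells positive for green fluorescent reporter, or over 2% positive for both it and APC stain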;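 note: range taken on the double positive population between DMSO and positive control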
* marks the source's active call; other numbers are inactive results; i = inactive; ? = inconclusive; . = not tested or not shown; + = active, no number.

SMILES	Myeloid diff 2	GC-B act	Granule exo inh	GC-A act	Myeloid diff	GFP autofluor
CC(C)OCCCN(C)C1CCN(S(=O)(=O)c2csc(C(N)=O)c2)CC1	i	5	-1	1	.	.
COc1cc(C2C3=C(CC(c4ccco4)CC3=O)Nc3ccccc3N2C(C)=O)cc(OC)c1OC (stereo not given)	i	-6	-2	-9	.	.
CCCn1cnc2c(c1=O)c1nc3ccccc3nc1n2CCc1ccccc1	?	-3	1	15	.	.
CC[n+]1c(/C=C/c2ccc(OC)c(OC)c2)ccc2ccccc21	+	-6	7	-1	i	2
C/C(=C1/SC(N2CCCC2)=NC1=O)c1ccc(Br)cc1	+	-10	12	-10	+	1
C#CCOCCOCCOCCNc1nc(N2CCN(C(=O)[C@H](CCCCN)n3cc([C@@H](N)C(C)CC)nn3)CC2)nc(N2CCN(C(=O)[C@H](CCCCN)n3cc([C@@H](N)C(C)CC)nn3)CC2)n1 (stereo not given in full)	.	3	.	5	.	.
O=C(NCCN1CCc2ccccc2C1)C1CCN(S(=O)(=O)N2CCCCC2)CC1	i	4	13	-1	i	0
COc1ccc(/C=N/NC(=O)c2ccc(CSc3nc(C)cc(C)n3)cc2)cc1O	i	-1	-2	-1	.	.
COc1ccccc1NS(=O)(=O)c1cc(NC(=O)c2cccs2)ccc1N1CCCCC1	+	-6	4	-3	i	0
O=C(Nc1cccc(S(=O)(=O)N2CCCCCC2)c1)c1cncc(Br)c1	i	9	0	0	i	0
O=C1OC(/C(=C\Nc2cc(Cl)ccc2O)[N+](=O)[O-])c2ccccc21 (stereo not given)	i	-8	2	0	i	0
CC(=O)N1CN(C2CCCC2)Cc2c1sc1c2CCCC1	i	-3	1	-6	i	0
CC(C)(C)C(=O)c1c(N)[nH]c(C(=O)c2ccccc2)c1-c1ccc(C(F)(F)F)cc1	i	-4	2	-11	.	.
COc1ccc(/C=C2\C(=O)NCC(=O)N2Cc2ccccc2)cc1	+	-9	-3	-17	i	0
CCN(CC)C(=O)[C@H]1C[C@H](CC(=O)NC(C)(C)C)C(=O)N2CCc3c([nH]c4cc(-c5ccco5)ccc34)[C@]12C	+	0	4	3	i	0
O=C(CN1C(=O)C(=O)c2ccccc21)NCCc1ccccc1	i	0	1	0	.	.
COc1ccccc1C(CCNCc1ccc(N(C)C)cc1)c1ccc(OC(C)C)cc1 (stereo not given)	i	-4	11	-24	i	0
C=CCc1cccc(C=Nc2cc(Br)ccc2O)c1O	+	-4	2	0	i	0
N#CCC[C@H]1CC[C@]2(CCCN(C(=O)C3CCCCC3)C2)O1	.	-6	.	3	.	.
COc1cc(C(=O)c2cc3c(cc2C)OCO3)cc(OC)c1OC	?	3	-9	-3	.	.
CC1=C(C(=O)N2CCOCC2)CC(CC(=O)NC2CCCC2)C(=O)N1Cc1ccccc1 (stereo not given)	i	2	-4	2	.	.
O=S(=O)(N[C@@H]1CCCC[C@H]1N1CCOCC1)c1ccc(Cl)cc1	.	-4	.	-1	.	.
CCOc1ccccc1N(CC(=O)Nc1ccc(OC)cc1OC)S(=O)(=O)c1ccccc1	i	-2	34	-4	.	.
CC(C)(C)C(=O)Nc1nc2c(s1)CN(Cc1ccccc1)CC2	i	5	-5	0	i	0
CC(=O)Nc1cc(-c2ccccc2Cl)cn2c(-c3ccc(S(C)(=O)=O)cc3)cnc12	+	43*	0	17	i	0
SMILES	Myeloid diff 2	GC-B act	Granule exo inh	GC-A act	Myeloid diff	GFP autofluor
C[C@@H]1OCN(C)[C@H]2C[C@H]3c4[nH]c5cccc(-c6cccc(F)c6)c5c4CCN3C(=O)[C@@H]12	.	-3	.	-3	.	.
O=C(CSc1nc2ccccc2n1Cc1ccccc1)NN=Cc1c[nH]c2ccccc12	.	-12	.	-3	.	.
CC(C)N1CC=C2C(C#N)=C(N)C(C#N)(C#N)C(c3ccccc3)C2C1 (stereo not given)	i	-2	2	-4	.	.
COc1cc(OC)cc(-c2sc3ccc(OC)cc3c2-c2ccc(OCCN3CCCCC3)cc2)c1	i	.	17	.	.	.
Cn1c(=O)c2[nH]c(NN=Cc3cccc(Br)c3)nc2n(C)c1=O	i	-3	0	0	.	.
Cc1cc(C)n2c(NC3CCCCC3)c(-c3ccccn3)nc2n1	i	2	-2	-2	.	.
Cc1cc(C(=O)C(C)OC(=O)c2ccc(NC(=O)CC#N)cc2)c(C)n1-c1ccc(OC(F)F)cc1 (stereo not given)	+	0	2	-4	i	18*
COc1ccccc1NC(=O)OCCN1CCCC12CCC(c1ccccc1)CC2 (stereo not given)	.	-11	.	-13	.	.
COc1ccccc1C1CC(c2ccccc2)=NN1S(=O)(=O)c1ccccc1 (stereo not given)	i	0	10	0	.	.
O=C(CSc1ccccn1)NC1CCCc2c1cnn2-c1ccccc1F (stereo not given)	i	-1	-6	6	.	.
O=C(CSc1ccsc1[N+](=O)[O-])N1CCN(c2ccccc2)CC1	i	-4	2	-7	.	.
O=C(NCc1ccco1)C1CCN(C(=O)c2cc3sccc3n2Cc2ccc(F)cc2)CC1	i	-10	-1	-1	.	.
Cc1cccc(N2CCN(S(=O)(=O)c3c(C)[nH]c(=O)[nH]c3=O)CC2)c1C	i	-4	10	-2	i	0
Cc1cc(NC(=O)CCS(=O)(=O)c2nc(-c3ccccc3)cc(C(F)(F)F)n2)no1	i	5	49	24	.	.
COC(=O)[C@]12C[C@H](CC(=O)NCCC(C)C)C(=O)N(CCC3=CCCCC3)C1=C[C@H](C(C)(C)C)O[C@@H]2C	.	9	.	-1	.	.
O=C(c1cncnc1)N1CCC(n2nnc3ncccc32)CC1	.	-4	.	2	.	.
Cc1ccc(N(C(=O)Cn2nnc(-c3cccs3)n2)C(C(=O)NC2CCCC2)c2ccncc2)cc1 (stereo not given)	i	-6	0	1	i	0
Cn1c(SC/C=C/c2ccccc2)nnc1-c1cccnc1	.	-1	.	2	.	.
COc1ccc(-c2ccc3c(c2)c(Sc2ccccc2)c(-c2ccccc2)n3C)cn1	i	7	5	-1	.	.
COc1ccc(-n2c(=S)[nH]c3cc(C(=O)Nc4ccc(C)c(F)c4)ccc3c2=O)c(OC)c1	+	-2	6	-12	i	0
